# Bioassay records (PubChem BioAssay)
# NS1 function inh = influenza NS1 inhibition; Potency, µM (top dose mostly 46.1 µM), for inactives: at the top dose activity, positive = more growth; 270,000 compounds, 0.4% hits; calls by dose curve; also: actives are rising curves; nearly all actives have a fitted effect of over 50% in size
#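 Compounds were scored for reversing the slow growth caused by influenza A NS1 in S. cerevisiae, measured by optical density at 600 nm. Assay medium contained 2% galactose at pH 6.0; NS1-free yeast of the same strain were the positive control.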
# Sm TGR inh = blocks Schistosoma mansoni thioredoxin glutathione reductase; purified TGR, DTNB reduction, TNB absorbance 405 nm; Q962Y6; Potency, µM (doses to about 114 µM), for the others: top-dose activity change, negative = inhibition, actives largely listed as inhibitors; AID 485364; 360,000 compounds, 3% hits; also: % is scaled to controls: 0 for no effect and ±100 for the full control effect; nearly all actives have a fitted effect of over 60% in size
#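 First, TGR (20 nM dispensed) and NADPH were mixed with compound. Second, a 15 min room-temperature incubation followed. Third, further NADPH and then DTNB were added to start the reaction. Finally, TNB absorbance was monitored kinetically.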
# TbPYK inhibitor = inhibitors of Trypanosoma brucei pyruvate kinase | Q57TT1 | TbPYK enzyme, Kinase-Glo Plus ATP luminescence, 45 min | Potency, µM (top dose mostly 76.8 µM), for the others: at the highest dose activity, negative = inhibition, hits mostly inhibitors | 410,000 compounds, 0.12% hits | AID 624173; also: % is scaled to controls: 0 for no effect and ±100 for the full control effect; nearly all actives have a fitted effect of over 50% in size
#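 Activity of T. brucei pyruvate kinase was followed by Kinase-Glo Plus luminescence after the enzyme reacted 45 min at room temperature with 130 uM ADP (final) and substrate. Test compounds were added before ADP at multiple concentrations.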
# SARS PLP yeast = SARS-CoV PLP inhibition in yeast | S. cerevisiae expressing SARS-CoV PLpro, growth rescue | Potency, µM (highest dose often 32.9 µM), inactives show at the highest dose activity, positive = growth rescue, hits mostly activators | 330,000 compounds, 0.19% hits | AID 485353; calls by dose curve; also: 0% is about no effect; nearly all actives have a fitted effect of over 55% in size
# LmPK inhibitor = inhibitors of Leishmania mexicana pyruvate kinase; Q27686; purified LmPK, Kinase-Glo ATP luminescence, 1 h; Potency, µM (highest dose often 57.5 µM), without a hit: top-dose activity change, negative = inhibition, usual class: inhibitors; 290,000 compounds, 0.37% hits; AID 1721; also: % is scaled to controls: 0 for no effect and ±100 for the full control effect
# Target sequence (Q27686 whole entry, looked up): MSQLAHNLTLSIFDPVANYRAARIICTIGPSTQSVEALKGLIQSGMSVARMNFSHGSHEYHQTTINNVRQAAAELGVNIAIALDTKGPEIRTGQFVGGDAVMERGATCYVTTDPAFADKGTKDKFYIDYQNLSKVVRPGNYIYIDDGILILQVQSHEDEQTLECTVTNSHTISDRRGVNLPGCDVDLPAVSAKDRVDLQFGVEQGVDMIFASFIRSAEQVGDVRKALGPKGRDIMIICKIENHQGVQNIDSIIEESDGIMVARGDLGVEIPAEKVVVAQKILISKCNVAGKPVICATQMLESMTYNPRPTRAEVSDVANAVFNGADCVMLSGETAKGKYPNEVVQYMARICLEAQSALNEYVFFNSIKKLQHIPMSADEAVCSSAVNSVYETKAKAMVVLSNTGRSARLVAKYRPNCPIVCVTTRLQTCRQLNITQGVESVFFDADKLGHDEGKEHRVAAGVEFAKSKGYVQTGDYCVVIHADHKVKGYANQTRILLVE
#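 Kinase-Glo luminescence read after 1 h RT reaction of 0.1 nM LmPK with 0.5 mM PEP and 0.1 mM ADP. Activity scaled between uninhibited and enzyme-free controls.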
# RE007 growth inh = less growth of the S. pombe RE007 Vpr strain. S. pombe RE007 Vpr strain, BacTiter-Glo ATP luminescence, 24 h. Potency, µM (series often up to 92.2 µM), without a hit: at the top dose activity change, negative = less growth, most hits filed as inhibitors. 360,000 compounds, 0.21% hits; active = well fitted falling curve with a large enough effect; inconclusive = small, poorly fitted or top-dose-only effect; inactive = no such curve, though single readings can be large or run the other way; also: % is scaled to controls: 0 for no effect and ±100 for the full control effect; nearly all actives have a fitted effect of over 50% in size
#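 Fission yeast strain RE007, carrying one chromosomally integrated HIV-1 vpr copy, was seeded at OD 0.01 in PMG+AL medium with 23 nL pinned compound. After 24 h at 30 °C and 99% humidity, viability was read by BacTiter-Glo luminescence.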
# * hit, by the source's call; u = inconclusive; x = not tested or not shown; [ ] = dose if it differs, or a comment. An excerpt weighted towards active compounds, which were near 3.3% of everything screened. Unless noted, calls follow the shape of the dose curve; as a rule, active = well fitted curve in the direction sought with a large enough effect; inconclusive = small, poorly fitted or top-dose-only effect, or another doubt; inactive = no such curve, though single readings can be large; an effect the other way counts as inactive or inconclusive. Potency is read from the fitted curve at half-maximal effect.
SMILES,NS1 function inh,Sm TGR inh,TbPYK inhibitor,SARS PLP yeast,LmPK inhibitor,RE007 growth inh
COc1cccc(NC(=O)c2ccc3c(c2)OCCO3)c1,-41%,9%,-17%,-33%,25µM*,u
CCOc1ccc(NC(=O)CN(C)C(=O)c2ccncc2)cc1OCC,4%,25µM*,-1%,-2%,-11%,6%
CC(C)c1ccc(CNCCSc2nnnn2-c2ccccc2)cc1,x,0%,5%,x,x,x
COC(=O)/C=C/C(=O)Nc1ccc(O)c(Cl)c1,5%,45µM*,u,-9%,-1%,-8%
COc1ccccc1C(=O)COC(=O)c1cc(S(=O)(=O)N2CCCCC2)ccc1N1CCOCC1,x,-12%,-12%,9%,x,2%
CCN(Cc1ccccc1)Cc1c(O)ccc2oc(C)c(C(=O)Nc3ccccc3C)c12,x,-35%,-8%,x,x,x
O=C(O)[C@H]1O[C@H]1C(=O)O,1%,x,x,x,x,x
Cc1ccc(-c2nc(CS(=O)CC(=O)NCc3ccco3)c(C)o2)cc1 (configuration not stated),u,50µM*,-10%,25%,5%,-8%
O=c1[nH][nH]c(=S)n1C1CCCCC1,9%,-18%,2.5µM*,1%,u,-1%
CC(C)CNS(=O)(=O)c1ccc(CCC(=O)NCc2ccco2)cc1,1%,45µM*,-15%,17%,3%,9%
CC(C)CC(=O)Nc1nnc(S(=O)(=O)N(C)Cc2ccco2)s1,-5%,8.9µM*,0%,1%,-4%,-6%
COc1ccc(C(=O)NC(=S)Nc2ccc(CN3CCCCC3)cc2)cc1Cl,4%,40µM*,1%,-1%,0%,-20%
COc1cccc(C(=O)NC(=S)Nc2ccc(N(C)C)cc2)c1,-4%,16µM*,5%,-17%,-4%,-16%
O=C(O)CSCc1cccc2ccccc12,-3%,x,x,x,x,x
CCCCC1(Br)C(=O)N(c2ccccc2)N(c2ccccc2)C1=O,x,14µM*,u,-3%,x,24%
COc1ccc(-n2ccnc2CN2CCN(C3CCCC3)C(CCO)C2)cc1 (configuration not stated),4%,25µM*,1%,0%,4%,-2%
Cc1ccc(-c2nc(CS(=O)CC(=O)NC3CCCCC3)c(C)o2)cc1 (configuration not stated),u,13µM*,-7%,9%,-1%,-6%
CCc1nc2sc3c(c2c(=O)n1NC(=O)CCl)CCCC3,-6%,45µM*,5%,10µM*,-2%,-8%
CCN(C(=O)COC(=O)/C=C/c1ccc(OC)c(OC)c1)c1c(N)n(Cc2ccccc2)c(=O)[nH]c1=O,x,x,-10%,x,x,4%
CC1=NN(c2cccc(C(=O)O)c2)C(=O)/C1=C\C=C/c1ccccc1,x,11µM*,u,-6%,-2%,-26%
COC(=O)c1ccccc1NC(=O)C1=CC(c2ccc(C)cc2)=NS(=O)(=O)N1C,x,-1%,1%,x,x,x
CCOC(=O)c1cccc(NS(=O)(=O)c2ccc3[nH]c4c(c3c2)CCCC4)c1,x,2%,2%,x,x,x
COc1ccc(N/C=C2\CCc3ccccc3C2=O)cc1,-35%,40µM*,u,-4%,13µM*,u
CCC(C)Nc1ccc(NC(C)CC)cc1 (configuration not stated),x,32µM*,-5%,3%,x,u
O=C(NNc1cc(Br)c(O)c(Br)c1)c1ccccc1,x,18µM*,-16%,-1%,u,u
SMILES,NS1 function inh,Sm TGR inh,TbPYK inhibitor,SARS PLP yeast,LmPK inhibitor,RE007 growth inh
COc1ccc(-c2nc(CS(=O)CC(=O)NC3CCCCC3C)c(C)o2)cc1OC (configuration not stated),11%,28µM*,-14%,-5%,-8%,-8%
O=C(COC(=O)CCC(=O)c1ccc(Cl)cc1)NCc1ccco1,x,18µM*,-2%,-3%,0%,-17%
CCc1ccc2oc(-c3cc(N)ccc3Cl)nc2c1,-58%,3%,-3%,-7%,-28%,16µM*
Cc1ccc(NC(=O)CSCC(=O)N2CCN(C(=O)c3ccco3)CC2)cc1,x,-9%,2%,3%,x,-6%
O=C1CCCC(=O)C1CS(=O)(=O)c1ccccc1,1%,2.2µM*,u,1%,7%,20%
CCn1cc(/C=C(\NC(=O)c2ccc(OC)c(OC)c2)C(=O)NCCCn2ccnc2)c2ccccc21,x,-5%,1%,x,x,x
COc1ccc(-c2csc(NC(=O)C3CC(=O)N(Cc4ccco4)C3)n2)cc1 (configuration not stated),x,35µM*,3%,-1%,1%,-5%
Cc1c(C(=O)Nc2ccc(F)c(Cl)c2)sc2nc3n(c(=O)c12)CCC3,x,4%,-9%,x,x,x
COc1ccc(/C=N/Nc2nncc3ccccc23)cc1,-9%,0%,u,-55%,11µM*,-18%
CCOC(=O)N1CCN(C2CC(=O)N(c3ccccc3)C2=O)CC1 (configuration not stated),3%,0%,3%,-8%,-5%,-15%
Cc1cccc(C)c1OCC(=O)NCC1(N2CCOCC2)CCCCC1,x,-4%,2%,x,x,x
O=C(c1ccco1)N1CCN(C(=O)c2cc(-c3ccccn3)nc3ccccc23)CC1,-11%,35µM*,-7%,9%,0%,-16%
O=C(O)c1cc(O)c2c(c1)[C@H]([C@H]1c3cc(C(=O)O)cc(O)c3C(=O)c3c(O[C@@H]4OC(CO)C(O)C(O)C4O)cccc31)c1cccc(O[C@@H]3OC(CO)C(O)C(O)C3O)c1C2=O (some centres not stated),x,x,-9%,x,x,x
Cc1cccc(N2C(=O)/C(=C/c3ccc(CN(CCC#N)S(C)(=O)=O)o3)C(=O)NC2=S)c1,10%,8.9µM*,u,-2%,22%,-21%
CCC(=O)N1c2ccc(S(=O)(=O)CCC(=O)N3CCN(c4ccccc4F)CC3)cc2CC1C (configuration not stated),3%,22µM*,5%,1%,2%,-10%
CCc1cc(-c2n[nH]c(=S)n2-c2cccc(C)c2)cs1,-38%,3%,11µM*,-6%,4.5µM*,5%
COC(=O)CN1C(=O)N/C(=C/c2ccc(C)o2)C1=O,x,28µM*,-9%,1%,14%,-6%
CCn1c2ccccc2c(=O)c2ccccc21,0%,5%,-3%,0%,-3%,-14%
O=C(Cn1c(=O)n(Cc2nc(-c3ccccc3)no2)c(=O)c2cc3c(cc21)OCO3)Nc1ccc(Cl)cc1,x,7%,-1%,x,x,x
CCOc1cc(C2CC(=O)N3CN(C4CCCCC4)CSC3=C2C#N)ccc1O (configuration not stated),-82%,10µM*,u,-8%,-24%,-8%
Oc1cc(O)cc(/C=C/c2ccc(O)c(O)c2)c1,-3%,22µM*,u,x,x,-18%[18.4 µM]
